Outcome and AC50 data for 7 molecules are collected here from PubChem BioAssay (EPA / NIEHS).

Structures are written as SMILES. Activity calls are given as the source filed them. Rule for the calls: active = hit-call score of the fitted dose curve at least 0.9, where 1 is the maximum; inactive = score below 0.9.

Holding throughout (details): mRNA level, 48 h; actives raise or lower the signal
Read-out in test [1]: growth arrest and DNA damage 45 (GADD45G), GADD45G (gene 10912)
Briefly: LTEA_HepaRG_GADD45G: Life Technologies and Expression Analysis (LTEA) Assay for growth arrest and DNA damage 45 (GADD45G) using HepaRG (AID 2283499). The method in brief: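 GADD45G transcript level by qRT-PCR (housekeeping-normalized: ACTB, GAPDH, POLR2A) after 48 h chemical treatment of a single HepaRG lot in serum-free induction medium; eight-point half-log series up to 100 uM in 0.5% DMSO, duplicates, up- or down-regulation scored.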

Read-out in test [2]: Glutamate-cysteine ligase regulatory (GCLM), GCLM (gene 2730)
Briefly: LTEA_HepaRG_GCLM: Life Technologies and Expression Analysis (LTEA) Assay for Glutamate-cysteine ligase regulatory (GCLM) using HepaRG (AID 2283500). An outline of the steps:
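In this multiplexed HepaRG gene-expression assay, GCLM mRNA change after 48 h treatment (8 concentrations, max 100 uM) was scored against DMSO by bidirectional curve fitting.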

Read-out in test [3]: Glutathione S-transferase M3 (GSTM3), GSTM3 (gene 2947)
Nature of the test: LTEA_HepaRG_GSTM3: Life Technologies and Expression Analysis (LTEA) Assay for Glutathione S-transferase M3 (GSTM3) using HepaRG (AID 2283501). The method in brief: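 GSTM3 transcript levels came from Fluidigm TaqMan qRT-PCR normalized to three housekeeping genes, fitted in both directions against DMSO. HepaRG cultures received chemicals for 48 h in serum-free induction medium (0.5% DMSO), 8 half-log concentrations up to 100 uM, duplicate.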

Read-out in test [4]: Heat shock 70 kDa protein 1 (HSPA1A), gene 3303
Nature of the test: LTEA_HepaRG_HSPA1A: Life Technologies and Expression Analysis (LTEA) Assay for Heat shock 70 kDa protein 1 (HSPA1A) using HepaRG (AID 2283502). An outline of the steps: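 An oxidative-stress marker readout: HepaRG cells treated 48 h in duplicate with an eight-point series (highest 100 uM) had HSPA1A mRNA quantified by TaqMan qRT-PCR. Activity was fitted in both directions using 0.5% DMSO as baseline.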

Read-out in test [5]: Hypoxia-inducible factor 1-alpha (Homo sapiens) (UniProt Q16665)
Nature of the test: LTEA_HepaRG_HIF1A: Life Technologies and Expression Analysis (LTEA) Assay for Hypoxia-inducible factor 1 (HIF1A) Trancription factor using HepaRG (AID 2283503). An outline of the steps:
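Gain- or loss-of-signal HIF1A mRNA changes are fitted against a DMSO baseline. HepaRG cultures receive eight concentrations, highest 100 uM, for 48 h in serum-free induction medium with 0.5% DMSO.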

Read-out in test [6]: 3-Hydroxy-3-Methylglutaryl-CoA Synthase 2 (HMGCS2), HMGCS2 (gene 3158)
Briefly: LTEA_HepaRG_HMGCS2: Life Technologies and Expression Analysis (LTEA) Assay for 3-Hydroxy-3-Methylglutaryl-CoA Synthase 2 (HMGCS2) using HepaRG (AID 2283504). The method in brief: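 Readout is HMGCS2 transcript by qRT-PCR, housekeeping-normalised (ACTB/GAPDH/POLR2A) and fitted bidirectionally against 0.5% DMSO. Differentiated HepaRG cells received chemicals 48 h, duplicate wells, eight half-log concentrations topping at 100 uM.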

Read-out in test [7]: HGF (gene 3082)
Nature of the test: LTEA_HepaRG_HGF: Life Technologies and Expression Analysis (LTEA) Assay for Hepatocyte Growth Facto (HGF) using HepaRG (AID 2283505). The method in brief: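 HGF transcript was quantified by TaqMan qRT-PCR against three housekeeping genes after 48 h treatment of HepaRG cells. Exposure ran in duplicate over eight half-log steps topping at 100 uM in 0.5% DMSO vehicle.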

Read-out in test [8]: Insulin Like Growth Factor 1 (IGF1), IGF1 (gene 3479)
Nature of the test: LTEA_HepaRG_IGF1: Life Technologies and Expression Analysis (LTEA) Assay for Insulin Like Growth Factor 1 (IGF1) using HepaRG (AID 2283506). The method in brief: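 Endpoint: IGF1 mRNA change by qRT-PCR, housekeeping-normalized, fitted bidirectionally relative to 0.5% DMSO vehicle. Human HepaRG cells were treated 48 h in serum-free induction medium, eight half-log concentrations topping at 100 uM.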

Read-out in test [9]: Intercellular Adhesion Molecule 1 (ICAM1), ICAM1 (gene 3383)
Nature of the test: LTEA_HepaRG_ICAM1: Life Technologies and Expression Analysis (LTEA) Assay for Intercellular Adhesion Molecule 1 (ICAM1) using HepaRG (AID 2283507). The method in brief:
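ICAM1 transcript levels measured by qRT-PCR, normalized to three housekeeping genes (ACTB, GAPDH, POLR2A), after 48 h chemical exposure of HepaRG cells. Duplicate eight-point half-log series from 100 uM in 0.5% DMSO; gain or loss fitted against vehicle.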

Read-out in test [10]: Insulin-like growth factor-binding protein 1 (IGFBP1), IGFBP1 (gene 3484)
Briefly: LTEA_HepaRG_IGFBP1: Life Technologies and Expression Analysis (LTEA) Assay for Insulin-like growth factor-binding protein 1 (IGFBP1) using HepaRG (AID 2283508). An outline of the steps:
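Read-out is qRT-PCR transcript level normalized to three housekeeping genes, fitted in both directions against 0.5% DMSO. Differentiated HepaRG cells received eight half-log concentrations (top 100 uM) in duplicate for 48 h in serum-free induction medium.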

Read-out in test [11]: Interleukin 6 (IL6), IL6 (gene 3569)
Briefly: LTEA_HepaRG_IL6: Life Technologies and Expression Analysis (LTEA) Assay for Interleukin 6 (IL6) using HepaRG (AID 2283509). An outline of the steps: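 Changes in IL6 mRNA, up or down relative to 0.5% DMSO controls, were derived from concentration-response curves in human HepaRG cells treated for 48 h at up to 100 uM, with ACTB, GAPDH and POLR2A as normalizers.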

Read-out in test [12]: Interleukin 6 Receptor (IL6R), IL6R (gene 3570)
Nature of the test: LTEA_HepaRG_IL6R: Life Technologies and Expression Analysis (LTEA) Assay for Interleukin 6 Receptor (IL6R) using HepaRG (AID 2283510).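 For AC50: differentiated human HepaRG liver cells in serum-free induction medium.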 An outline of the steps: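 In this HepaRG screen, test chemicals act on cells for 48 h at up to 100 uM (eight half-log points, duplicate wells). IL6R expression is quantified by qRT-PCR after normalization to ACTB, GAPDH and POLR2A, with DMSO as baseline.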

Read-out in test [13]: Potassium channel subfamily K member 1 (KCNK1), KCNK1 (gene 3775)
Nature of the test: LTEA_HepaRG_KCNK1: Life Technologies and Expression Analysis (LTEA) Assay for Potassium channel subfamily K member 1 (KCNK1) using HepaRG (AID 2283511). The method in brief: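 Human HepaRG cultures receive test chemicals for 48 h in 0.5% DMSO, top concentration 100 uM with half-log dilutions. Induction or suppression of KCNK1 mRNA relative to DMSO is derived by bidirectional fitting of qRT-PCR data.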

Read-out in test [14]: Keratin 19 (KRT19), KRT19 (gene 3880)
Briefly: LTEA_HepaRG_KRT19: Life Technologies and Expression Analysis (LTEA) Assay for Keratin 19 (KRT19) using HepaRG (AID 2283512). The method in brief:
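KRT19 transcript measured by TaqMan qRT-PCR, referenced to three housekeeping genes, after HepaRG cells received test chemicals for 48 h. Eight half-log concentrations, top 100 uM, 0.5% DMSO vehicle; increases and decreases both fitted.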

Read-out in test [15]: JUN Transcription Factor, JUN (gene 3725)
Nature of the test: LTEA_HepaRG_JUN: Life Technologies and Expression Analysis (LTEA) Assay for JUN Transcription Factor using HepaRG (AID 2283513). An outline of the steps:
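Gene-expression endpoint: JUN mRNA (qRT-PCR, normalized to three reference genes) in HepaRG cultures treated 48 h with chemicals, duplicate wells, 100 uM maximum with half-log dilutions; bidirectional fitting relative to 0.5% DMSO.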

Read-out in test [16]: Lipoprotein lipase (LPL), LPL (gene 4023)
Briefly: LTEA_HepaRG_LPL: Life Technologies and Expression Analysis (LTEA) Assay for Lipoprotein lipase (LPL) using HepaRG (AID 2283515). The method in brief: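 Concentration-response testing used half-log steps from 100 uM in 0.5% DMSO on human HepaRG cells, 48 h, duplicate wells. Phenobarbital 1 mM served as induction control; LPL mRNA was normalized to ACTB, GAPDH, POLR2A.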

Read-out in test [17]: matrix metalloproteinase-10 (MMP10), MMP10 (gene 4319)
Nature of the test: LTEA_HepaRG_MMP10: Life Technologies and Expression Analysis (LTEA) Assay for matrix metalloproteinase-10 (MMP10) using HepaRG (AID 2283517). An outline of the steps:
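In differentiated HepaRG cultures kept in 0.5% DMSO, test chemicals act for 48 h over an eight-point range with a top dose of 100 uM. Expression is then quantified by TaqMan RT-PCR against ACTB, GAPDH and POLR2A.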

Read-out in test [18]: MYC, MYC (gene 4609)
Briefly: LTEA_HepaRG_MYC: Life Technologies and Expression Analysis (LTEA) Assay for MYC using HepaRG (AID 2283518). The method in brief: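 MYC transcript changes, up or down relative to 0.5% DMSO, from TaqMan qRT-PCR normalized to three housekeeping genes. Human HepaRG cultures received chemicals for 48 h at eight half-log concentrations up to 100 uM, in duplicate.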

Read-out in test [19]: Lipase C (LIPC), LIPC (gene 3990)
Nature of the test: LTEA_HepaRG_LIPC: Life Technologies and Expression Analysis (LTEA) Assay for Lipase C (LIPC) using HepaRG (AID 2283514). The method in brief: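 In this multiplexed gene-expression screen, human HepaRG cultures received test chemicals for 48 h across eight concentrations with 100 uM highest, in duplicate. Values reflect LIPC mRNA induction or suppression versus DMSO vehicle, from normalized qRT-PCR.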

Read-out in test [20]: MicroRNA 122 (MIR122), gene 406906
Briefly: LTEA_HepaRG_MIR122: Life Technologies and Expression Analysis (LTEA) Assay for MicroRNA 122 (MIR122) using HepaRG (AID 2283516). Note: the transcript read is the microRNA miR-122. An outline of the steps: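 Changes in transcript abundance, up or down relative to 0.5% DMSO vehicle, were scored after 48 h chemical treatment of HepaRG cells (maximum 100 uM). Quantification used TaqMan qRT-PCR normalized to housekeeping genes.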

The AC50 is the midpoint of the concentration-response curve, whichever way the signal moves.

Chain of Hypoxia-inducible factor 1-alpha (Homo sapiens) (Q16665 whole entry, looked up): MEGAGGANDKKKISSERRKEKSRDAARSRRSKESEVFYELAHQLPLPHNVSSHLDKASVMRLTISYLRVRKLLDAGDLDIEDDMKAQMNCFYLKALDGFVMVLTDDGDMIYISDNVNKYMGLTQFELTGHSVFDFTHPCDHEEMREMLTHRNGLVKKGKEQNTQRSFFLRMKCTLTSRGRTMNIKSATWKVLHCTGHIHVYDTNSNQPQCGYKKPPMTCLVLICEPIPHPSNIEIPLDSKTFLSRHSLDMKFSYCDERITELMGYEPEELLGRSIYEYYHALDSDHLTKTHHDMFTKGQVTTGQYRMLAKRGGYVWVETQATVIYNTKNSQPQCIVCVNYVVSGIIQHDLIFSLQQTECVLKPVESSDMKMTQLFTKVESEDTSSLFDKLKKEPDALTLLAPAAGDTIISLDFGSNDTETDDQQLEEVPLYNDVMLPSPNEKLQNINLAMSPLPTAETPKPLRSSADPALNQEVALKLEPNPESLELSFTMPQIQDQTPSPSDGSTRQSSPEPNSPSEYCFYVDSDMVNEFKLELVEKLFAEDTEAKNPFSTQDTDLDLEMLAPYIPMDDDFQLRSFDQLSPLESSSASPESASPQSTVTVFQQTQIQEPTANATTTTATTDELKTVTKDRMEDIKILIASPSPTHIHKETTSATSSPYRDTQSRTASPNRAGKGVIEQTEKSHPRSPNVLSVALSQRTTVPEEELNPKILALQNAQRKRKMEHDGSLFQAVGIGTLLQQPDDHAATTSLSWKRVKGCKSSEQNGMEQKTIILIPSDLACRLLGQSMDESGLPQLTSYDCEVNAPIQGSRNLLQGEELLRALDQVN

As to `CN(C)C(=O)Nc1ccc(Cl)c(Cl)c1`, the call in [1], in test [3], in test [4], in test [5], in [6] and in [7] was inactive. The outcome in test [8], in [9], in test [11], in test [12], in [13] and in test [15] was inactive. Also, the molecule was classed as inactive in test [16] and in test [17]. Besides, the AC50 in [2] was 50 µM (active); in [10], 34.6 µM (active); in test [14] it was 50 µM (active); in test [18], 68.8 µM (active).

Take `CCC(C)OC(=O)N1CCCCC1CCO` (stereo not given): the result in [1], in [2], in test [3], in test [4], in test [5] and in [7] was inactive. For the same molecule, the molecule was called inactive in test [8], in test [9], in test [10], in test [11], in test [12] and in [13]. Also, the call in [14], in [15], in [16], in [17] and in test [18] was inactive.

Take `COC(=O)CSc1cc(N=c2sc(=O)n3n2CCCC3)c(F)cc1Cl`: the call in test [1], in test [2], in test [3], in test [4], in test [5] and in test [7] was inactive. The call in [8], in test [9], in [10], in test [11], in [12] and in test [13] was inactive. The result in test [14], in test [15], in [16], in test [17] and in test [18] was inactive.

For the molecule `COC(=O)c1ccccc1C(=O)O`, the molecule was called inactive in test [1], in test [2], in [3], in test [4], in test [5] and in test [7]. For the same molecule, the outcome in test [8], in [9], in [11], in test [12], in [13] and in [14] was inactive. Besides, the outcome in test [15], in test [16], in test [17] and in test [18] was inactive.

Regarding `Cc1nn(C)c(Oc2ccccc2)c1C=NOCc1ccc(C(=O)OC(C)(C)C)cc1`, the AC50 was 3.1 µM (active) in [1]; 17.6 µM (active) in [2]; 3 µM (active) in test [3]; 1.57 µM (active) in [4]; 86.6 µM (active) in [7]; 3.22 µM (active) in test [8]. The AC50 in test [9] was 16.8 µM (active); in test [10], 9.63 µM (active); in [11], 5.23 µM (active); in test [12] it was 1.28 µM (active); in test [13] it was 12.9 µM (active); in test [14] it was 2.05 µM (active). Moreover, the AC50 was 11.2 µM (active) in test [16], 50 µM (active) in test [17] and 8.62 µM (active) in test [18]. Besides, the call in test [5] and in test [15] was inactive.

For the molecule `O=C(O)c1ccccc1`, the molecule was called inactive in [1], in test [2], in test [3], in test [4], in test [5] and in test [7]. The outcome in test [8], in test [9], in [10], in test [11], in [12] and in test [13] was inactive. The result in test [14], in test [15], in [16], in test [17] and in [18] was inactive.

Regarding `C#C[C@]1(O)CC[C@H]2[C@@H]3CCC4=CC(=O)CC[C@@H]4[C@H]3CC[C@@]21CC`, the molecule was classed as inactive in test [1], in [2], in test [3], in test [4], in [5] and in [7]. Further, the call in test [8], in [9], in test [10], in test [12], in test [14] and in test [15] was inactive. The molecule was classed as inactive in test [19], in [16], in [20], in test [17] and in test [18]. In addition, the half-maximal activity concentration (AC50) in test [11] was 0.0379 µM (active).
